# Test results as given in ChEMBL document CHEMBL3988442, “University of Dundee, Small-Polar-MMV Screening Library” (2021).
# About 1,000 (1.4%) of roughly 69,000 compounds showed an effect of 50% or more. Only a selection was taken, and strong results are over-represented in it overall.
# Tested on: Leishmania donovani
# Experiment: Leishmania intramacrophage assay
# Format: functional, organism-based
# Set-up: scale not given: in the data most compounds retested in dose-response had high values
smiles,measurement,setting,value
Cc1cccc(-c2nc(C)nn2CN2CCC3(CC2)OCCO3)c1,Percent Effect,"30.3 µM, […]",-6.145%
CCc1nnc(SCc2cc(=O)n3c4c(sc3n2)CCCC4)[nH]1,Percent Effect,"30.3 µM, […]",54.93%
Cc1nnc(SCc2cc(=O)n3c4c(sc3n2)CCCC4)[nH]1,Percent Effect,"30.3 µM, […]",36.41%
CCCc1nnc(SCc2cc(=O)n3c4c(sc3n2)CCCC4)[nH]1,Percent Effect,"30.3 µM, […]",1.73%
CN[C@@H]1CCC[C@@H](Oc2ccccc2Oc2ccc(C)cc2)[C@@H]1O,Percent Effect,"30.3 µM, […]",98.74%
COCC1CCN(S(=O)(=O)N2C[C@H](c3ccccc3)[C@@H](N)C2)CC1,Percent Effect,"30.3 µM, […]",12.44%
Cc1occc1C(=O)N1C[C@@H](C(=O)N2CCCCO2)C[C@H]2OCC[C@H]21,Percent Effect,"30.3 µM, […]",22.98%
CN(CC(=O)Nc1cc(C(C)(C)C)n[nH]1)S(C)(=O)=O,Percent Effect,"30.3 µM, […]",-19.26%
CN(CC(=O)Nc1cc(CC2CCCCC2)n[nH]1)S(C)(=O)=O,Percent Effect,"30.3 µM, […]",66.78%
CN(CC(=O)Nc1cc(-c2cc(Cl)cc(Cl)c2)[nH]n1)S(C)(=O)=O,Percent Effect,"30.3 µM, […]",5.087%
Cc1nc(CN2CCCC2c2c(C)nn(C)c2Cl)no1 (stereo unspecified),Percent Effect,"30 µM, 30.03 µM",17.3%
CN(C)Cc1cc(C2CCCCN2S(=O)(=O)Cc2ccccc2)nn1C.Cl (stereo unspecified),Percent Effect,"30.3 µM, […]",-6.731%
CC(NCC(N)=O)c1c(F)cccc1Cl (stereo unspecified),Percent Effect,"30.3 µM, […]",61.56%
CC(C)NC(=O)CNC(C)c1c(F)cccc1Cl (stereo unspecified),Percent Effect,"30.3 µM, […]",-24.44%
CNC(=O)NC(C)c1c(F)cccc1Cl (stereo unspecified),Percent Effect,"30.3 µM, […]",-84.02%
Cn1c(-c2ccccc2Cl)nc2cc(C(=O)NCC3(CO)CC3)cnc21,Percent Effect,"30.3 µM, […]",6.788%
O=c1n(CCNCc2cccc3ccccc23)nc2ccccn12,Percent Effect,"30.3 µM, […]",37.73%
CCC(O)c1nc2c([nH]1)CC(C)(C)CNC2=O (stereo unspecified),Percent Effect,"30.3 µM, […]",4.98%
Cn1ncc2c1C(COCC1CC1)CN(Cc1ccoc1)C2 (stereo unspecified),Percent Effect,"30 µM, 30.03 µM",18.09%
O=C(NCCN1CCC(c2cccs2)CC1)Nc1cccs1,Percent Effect,"30 µM, 30.03 µM",29.53%
CC(=O)NCCN1CCC(c2cccs2)CC1,Percent Effect,"30 µM, 30.03 µM",14.89%
O=C(NCCc1ccccc1)NCCN1CCC(c2cccs2)CC1,Percent Effect,"30.3 µM, […]",51.71%
COCC(=O)NC1CC2(CCN(Cc3ccco3)CC2)c2ccccc21.O=C(O)C(F)(F)F (stereo unspecified),Percent Effect,"30 µM, 30.03 µM",-18.66%
CCOCC1CCN(C(=O)Nc2ccc(-c3csnn3)cc2)C1 (stereo unspecified),Percent Effect,"30.3 µM, […]",-4.056%
CCCC(=O)NC1CCN(c2ccccc2S(=O)(=O)CC)CC1,Percent Effect,30 µM,-8.378%
Cc1ccc(NCC2(O)CCNCC2)cc1C,Percent Effect,"30.3 µM, […]",-19.76%
Cc1ccc(C)c(N2CCN(CC3(O)CCNC3)CC2)c1 (stereo unspecified),Percent Effect,"30.3 µM, […]",98.99%
Cc1ccc(C2(CN3CCN(c4ncccn4)CC3)CCNCC2)nc1,Percent Effect,"30.3 µM, […]",-2.357%
CCOc1ccccc1N1CCN(CC2(O)CCCNC2)CC1 (stereo unspecified),Percent Effect,"30.3 µM, […]",12.99%
Cc1ccccc1N1CCCN(CC2(O)CCCNC2)CC1 (stereo unspecified),Percent Effect,"30.3 µM, […]",97.82%
CSCC(=O)N1CCCN(c2ccccc2C)CC1,Percent Effect,"30 µM, 30.03 µM",12.81%
